The sample as a whole holds a higher share of hits than the screen did.
PKM2 inh: inhibitors of human pyruvate kinase M2. P14618. 260,000 tested, 0.058% active. purified PKM2, ATP generation, Kinase-Glo luminescence. Potency, µM (titrated, usually from 57.5 µM), for the others: at the highest dose activity change, negative = inhibition, hits mostly inhibitors. AID 1634; further: potency means the concentration at half of the fitted maximal effect; nearly all actives have a fitted effect of over 60% in size
Target sequence (P14618 whole entry, looked up): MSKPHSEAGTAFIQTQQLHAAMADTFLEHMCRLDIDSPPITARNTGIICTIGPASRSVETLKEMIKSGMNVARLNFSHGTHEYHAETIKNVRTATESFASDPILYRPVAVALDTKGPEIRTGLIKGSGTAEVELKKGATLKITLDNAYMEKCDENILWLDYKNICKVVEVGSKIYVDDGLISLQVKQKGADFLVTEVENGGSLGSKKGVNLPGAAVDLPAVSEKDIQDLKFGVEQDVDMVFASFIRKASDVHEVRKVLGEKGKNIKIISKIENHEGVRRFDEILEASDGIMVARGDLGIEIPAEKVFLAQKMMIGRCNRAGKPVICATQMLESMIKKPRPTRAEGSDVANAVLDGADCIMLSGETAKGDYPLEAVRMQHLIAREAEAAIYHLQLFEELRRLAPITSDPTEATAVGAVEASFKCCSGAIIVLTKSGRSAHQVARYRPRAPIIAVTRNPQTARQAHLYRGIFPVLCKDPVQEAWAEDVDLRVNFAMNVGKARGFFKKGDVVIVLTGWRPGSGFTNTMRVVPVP
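Enzyme run at intermediate activity with final 0.1 mM ADP, 0.5 mM PEP (50 mM imidazole pH7.2, 50 mM KCl, 7 mM MgCl2), incubated 1 h at r.t. ATP formed read by Kinase-Glo luminescence, normalized to no-enzyme (full inhibition) and uninhibited wells.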
PKM2 inh dose: PKM2 (human) inhibition, concentration-response confirmation; Potency, µM (highest dose often 57.5 µM), without a hit: top-dose activity change, negative = inhibition, hits mostly inhibitors; purified hPK-M2, Kinase-Glo ATP luminescence, 1 h; shares compounds with PKM2 inh; 55 tested, 50% active
FLuc counter: firefly luciferase inhibition counter-screen. 55 tested, 30% active. AID 2265. Kinase-Glo firefly luciferase, luminescence, 8 min. shares compounds with PKM2 inh. Potency, µM (series often up to 57.5 µM), without a hit: top-dose activity, negative = inhibition, hits mostly inhibitors
PKM2 LDH couple: PKM2 (human) inhibition, NADH coupled readout; shares compounds with PKM2 inh; purified hPK-M2, LDH-coupled NADH fluorescence kinetic; Potency, µM (series often up to 57.5 µM), for the others: at the highest dose activity change, negative = inhibition, actives largely listed as inhibitors; 55 tested, under 10 active; AID 2267
* marks the source's active call; other numbers are inactive results; ? = inconclusive. The call rests on the fitted dose curve; in most records, active means well fitted curve in the direction sought with a large enough effect; inconclusive means small, poorly fitted or top-dose-only effect, or another doubt; inactive means no such curve, though single readings can be large; an effect the other way counts as inactive or inconclusive.

SMILES | PKM2 inh | others
O=S(=O)(Nc1nc2ccc(Cl)cc2s1)c1cccs1 | 68%
COc1ccc(-c2cn3ccccc3n2)cc1OC | 8.9µM* | PKM2 inh dose=?;FLuc counter=?;PKM2 LDH couple=?
Cc1ccc(/C=N/N2CCN(Cc3ccc(Cl)cc3)CC2)o1 | 34%
Cc1cc(C)c(S(=O)(=O)N2CCN(C(=O)CCn3nc(C)c(C)c3C)CC2)c(C)c1 | 80%
Cc1c(C(=O)OCc2ccccc2)nnn1-c1nonc1N | 36%
Clc1ccc(C2=NNC(=NCc3ccc4c(c3)OCO4)SC2)cc1 | 59%
COc1ccc(CNC(=O)COC(=O)c2cc(-c3cccs3)nc3ccccc23)cc1OC | 4%
CC(C)C(C)NC(=O)COc1ccc(S(=O)(=O)N2CCOCC2)cc1Cl (stereo not given) | 91%
Cn1cccc1CC(=O)N/N=C/C=C/c1ccco1 | 48%

Compound activity (PubChem)
